Results filed as inconclusive are left out. Unmarked numbers belong to inactive results. The source made the active and inactive calls. The call rests on the fitted dose curve; in most records, active means well fitted curve in the direction sought with a large enough effect; inconclusive means small, poorly fitted or top-dose-only effect, or another doubt; inactive means no such curve, though single readings can be large; an effect the other way counts as inactive or inconclusive.

Assay [1] deals with Cellular tumor antigen p53 (Homo sapiens) (UniProt P04637). Kind of assay: Primary qHTS for small molecule compounds that upregulate eGFP-tagged delta133p53alpha (in N-terminal) cells. (AID 2060322). Further: nearly all actives have a fitted effect of over 75% in size. Further: potency means the concentration at half of the fitted maximal effect.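 On activation: cells pre-induced with doxycycline then dosed without doxycycline; series mostly up to about 56 µM; 0% = DMSO vehicle and 100% = reference activator.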 The note with it: NCI-H358 eGFP-delta133p53alpha fluorescence, 24 h; activation: stronger effect = higher value. Put shortly:
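NCI-H358 cells pre-induced 24 h with 10 ng/ml doxycycline for eGFP-delta133p53alpha, plated dox-free and exposed 24 h at 37C to titrated compounds. Fixed, Hoechst-stained; gated GFP peak intensity by laser scanning cytometry, normalized to DMSO (0%) and 57.5 uM 5-azacytidine (100%).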
In general terms: Quantitative high-throughput screening tests each substance at several concentrations.

Assay [2] concerns the target Aldehyde dehydrogenase, mitochondrial (Homo sapiens) (UniProt P05091). As to the kind of experiment: qHTS for Inhibitors of the Aldehyde Dehydrogenase Family (ALDH2) Primary screen (AID 2061308).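 Further: plate controls were vehicle for no effect and reference inhibitor for full effect; nearly all actives have a fitted effect of over 55% in size.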
The target in assay [3] is Retinaldehyde dehydrogenase 3 (Homo sapiens) (UniProt P47895). As to the kind of experiment: qHTS for Inhibitors of the Aldehyde Dehydrogenase Family (ALDH1A3) Validation screen (AID 2061312). Further: on the % scale 0 is the no-effect control and ±100 the full control effect; nearly all actives have a fitted effect of over 45% in size.
Assay [4] shares this target. Kind of assay: qHTS for Inhibitors of the Aldehyde Dehydrogenase Family (ALDH1A3) Primary screen (AID 2061315).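 Further: plate controls were DMSO vehicle for no effect and reference inhibitor for full effect.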

Cellular tumor antigen p53 (Homo sapiens), sequence (P04637 whole entry, looked up): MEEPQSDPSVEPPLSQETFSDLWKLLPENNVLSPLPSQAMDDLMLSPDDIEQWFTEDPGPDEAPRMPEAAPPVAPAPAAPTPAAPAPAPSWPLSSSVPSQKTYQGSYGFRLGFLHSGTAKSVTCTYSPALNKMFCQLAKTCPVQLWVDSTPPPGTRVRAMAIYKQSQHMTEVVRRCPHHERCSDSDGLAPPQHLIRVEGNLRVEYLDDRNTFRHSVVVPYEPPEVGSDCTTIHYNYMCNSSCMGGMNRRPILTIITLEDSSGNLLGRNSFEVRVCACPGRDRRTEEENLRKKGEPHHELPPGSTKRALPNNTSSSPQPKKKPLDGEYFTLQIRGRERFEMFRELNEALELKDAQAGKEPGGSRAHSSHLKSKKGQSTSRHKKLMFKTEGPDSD

In the case of `CCOC(=O)CCN(C(=O)c1ccc2c(c1)nc(CNc1ccc(C(=N)N)cc1)n2C)c1ccccn1`, the activation in assay [1] is -4.77%. The Potency entry in assay [2], in assay [3] and in assay [4] was “inactive” throughout.

As for `O=C(CCCCN1CCOCC1)Nc1ccc(-c2cccnc2)cc1`, the activation in assay [1] is -8.11%. Also, the Potency entry in assay [2], in assay [3] and in assay [4] was “inactive” throughout.

For `COc1ccc(C(=O)NCc2cc(C(C)C)no2)cc1OC1CCN(C)CC1`, in assay [1], the activation was 4.77%. Also, the Potency result in assay [2], in assay [3] and in assay [4] was “inactive” throughout.

Take `CN(C)CCn1cc(-c2ccc(F)cc2)c(-n2cccc2)n1`: the activation in assay [1] is -10.5%. Moreover, the Potency result in assay [2], in assay [3] and in assay [4] was “inactive” each time.

Regarding `Cc1cc(C(=O)N2CCCCc3ccccc32)ccc1CNC(=O)N1CCC[C@H]1C(=O)N(C)C`, the activation in assay [1] was 4.3%. Also, the Potency entry in assay [2], in assay [3] and in assay [4] was “inactive” in each case.

In the case of `CCC(C)c1ccc(NC(=O)Cn2cnc3c2c(=O)n(C)c(=O)n3C)cc1` (stereo unspecified), the activation in assay [1] is 11.5%. Further, the Potency entry in assay [2], in assay [3] and in assay [4] was “inactive” each time.

`O=C(c1cc(Cc2n[nH]c(=O)c3ccccc23)ccc1F)N1CCCNCC1`: in assay [1], the activation was -4.3%. Besides, the Potency result in assay [2], in assay [3] and in assay [4] was “inactive” each time.

For `N#CC(c1ccnc(OCc2ccc(CN3CCOCC3)cc2)n1)c1nc2ccccc2s1` (stereo unspecified), in assay [1], the activation was 0.477%. For the same molecule, the Potency result in assay [2], in assay [3] and in assay [4] was “inactive” in each case.

For the molecule `Cc1ccc(Cl)cc1N(CC(=O)Nc1c(F)cccc1F)S(C)(=O)=O`, in assay [1], the activation was 0.955%. Further, the Potency result in assay [2], in assay [3] and in assay [4] was “inactive” in each case.

Turning to `COc1ccc([C@H]2CNC(=O)C2)cc1OC1CCCC1`, the activation in assay [1] was -26.3%. For the same molecule, the Potency entry in assay [2], in assay [3] and in assay [4] was “inactive” throughout.

With `COc1cccc(-c2cc(NCc3ccc4c(c3)OCO4)nc(N)n2)c1`, in assay [1], the activation was -3.82%. Also, the Potency entry in assay [2], in assay [3] and in assay [4] was “inactive” each time.

Regarding `O=C(CC1NCCC[C@H]1O)Cn1cnc2cc(Br)c(Cl)cc2c1=O` (stereo partly specified), the activation in assay [1] was 5.25%. The Potency result in assay [2], in assay [3] and in assay [4] was “inactive” each time.

In the case of `CC(C)[C@@H](C)/C=C/[C@@H](C)[C@H]1CC[C@H]2C3=CC=C4C[C@@H](O)CC[C@]4(C)[C@H]3CC[C@]12C`, the activation in assay [1] was 14.3%. In addition, the Potency entry in assay [2], in assay [3] and in assay [4] was “inactive” each time.

`CC(=O)NCC(=O)N1C2CCC1c1cc(Nc3ncc(C(F)(F)F)c(NC4CCC4)n3)ccc12` (stereo unspecified): in assay [1], the Potency is 3.79 µM (active). The Potency entry in assay [2], in assay [3] and in assay [4] was “inactive” each time.

For `COc1cccc(CNc2ccc(S(=O)(=O)Nc3nc4ccccc4s3)cc2)c1O`, the activation in assay [1] was -10.5%. The Potency entry in assay [2], in assay [3] and in assay [4] was “inactive” in each case.

Regarding `Cc1nc(C#Cc2ccnc(Cl)c2)c(C)n1-c1ccc(F)cc1`, the activation in assay [1] is -12.9%. The Potency result in assay [2], in assay [3] and in assay [4] was “inactive” throughout.

For `CN(CC(=O)N(Cc1ccc(C2CCCCC2)cc1)c1ccc(C(=O)O)cc1)S(=O)(=O)c1c(F)c(F)c(F)c(F)c1F`, the Potency in assay [1] was 6.75 µM (active). The Potency result in assay [2], in assay [3] and in assay [4] was “inactive” throughout.

For the molecule `C[C@@H](O[C@H]1OCCN(Cc2nn(P(=O)(O)O)c(=O)[nH]2)[C@H]1c1ccc(F)cc1)c1cc(C(F)(F)F)cc(C(F)(F)F)c1`, the activation in assay [1] was 10%. The Potency result in assay [2], in assay [3] and in assay [4] was “inactive” each time.

For the molecule `CN1CCN(Cc2ccc(NC(=O)Cc3ccc(Oc4cc(NC(=O)C5CC5)ncn4)cc3)cc2C(F)(F)F)CC1`, in assay [1], the Potency was 6.75 µM (active). In addition, the Potency result in assay [2], in assay [3] and in assay [4] was “inactive” in each case.

In the case of `O=C(Nc1ccn(Cc2ccc(O)cc2C(F)(F)F)n1)c1c(F)cccc1F`, the activation in assay [1] is -13.4%. Further, the Potency entry in assay [2], in assay [3] and in assay [4] was “inactive” throughout.

As for `CNC(=O)COC(=O)NCCC1CCN(c2cccc(C)n2)CC1`, the activation in assay [1] was 6.21%. Besides, the Potency result in assay [2], in assay [3] and in assay [4] was “inactive” each time.

With `Cc1ccc(COC(=O)N2CC[C@@H](CNc3ncccn3)[C@@H](F)C2)cc1`, the activation in assay [1] was 1.91%. The Potency entry in assay [2], in assay [3] and in assay [4] was “inactive” each time.

Regarding `Cn1c(=O)cc(N2CCCC(N)C2)n(Cc2cc(F)ccc2C#N)c1=O` (stereo unspecified), in assay [1], the activation was -2.86%. The Potency result in assay [2], in assay [3] and in assay [4] was “inactive” throughout.

Turning to `Oc1ccccc1-c1cc(-c2ccccc2F)[nH]n1`, the activation in assay [1] is -12.9%. Besides, the Potency result in assay [2], in assay [3] and in assay [4] was “inactive” throughout.

On to `COc1cc(Nc2nc3c(s2)CCCC3c2ccccc2)ccc1-n1cnc(C)c1` (stereo unspecified), for which the activation in assay [1] was -18.6%. Moreover, the activity change, negative = inhibition in assay [2] was 1.32% [at 11.2 µM]; in assay [3], 6.59% [at 20.1 µM]; in assay [4], 0.24% [at 11.2 µM].

With `CCCCCCOC(=O)/N=C(\N)c1ccc(NCc2nc3cc(C(=O)N(CCC(=O)OCC)c4ccccn4)ccc3n2C)cc1`, in assay [1], the activation was -0.955%. Moreover, the Potency entry in assay [2], in assay [3] and in assay [4] was “inactive” throughout.

As for `OC1CCC(Nc2nc(-c3ccccc3)nc3[nH]ccc23)CC1` (stereo unspecified), in assay [1], the activation is -8.11%. Further, the Potency entry in assay [2], in assay [3] and in assay [4] was “inactive” each time.

`O=C(NC1CCN(CC(F)(F)F)CC1)c1ccc(-c2cccc(F)c2)nc1`: the activation in assay [1] is -16.7%. Further, the Potency result in assay [2], in assay [3] and in assay [4] was “inactive” throughout.

Take `COc1ccccc1-n1c(SCC(=O)Nc2nc3ccc(C)cc3s2)nc2c(c1=O)SCC2`: in assay [1], the activation is -11.9%. Moreover, the Potency result in assay [2], in assay [3] and in assay [4] was “inactive” in each case.

The values above are taken from PubChem BioAssay (NCATS).
